Source: PMC10726135, “HNF4α isoforms regulate the circadian balance between carbohydrate and lipid metabolism in the liver”
Whole data set: some 18,000 sequences, median “log2 normalized intensity” near 0.36, cut for the highest 2% near 7.3. The full list was thinned out, with the highest values kept by preference.

The sequences below were run against T1, HNF4alpha8 (COS-7 nuclear extract) (Homo sapiens, UniProt P41235-5 1-452) (assay: protein-binding microarray; COS-7 nuclear extract on double-stranded Agilent 4x180k PBM; binding buffer, salt, pH and temperature not given in the material; high values mean tight binding). Conditions: chain copies: 2; label: 3' end of strand 1 on the slide; dsDNA, one strand shown.
T1 sequence: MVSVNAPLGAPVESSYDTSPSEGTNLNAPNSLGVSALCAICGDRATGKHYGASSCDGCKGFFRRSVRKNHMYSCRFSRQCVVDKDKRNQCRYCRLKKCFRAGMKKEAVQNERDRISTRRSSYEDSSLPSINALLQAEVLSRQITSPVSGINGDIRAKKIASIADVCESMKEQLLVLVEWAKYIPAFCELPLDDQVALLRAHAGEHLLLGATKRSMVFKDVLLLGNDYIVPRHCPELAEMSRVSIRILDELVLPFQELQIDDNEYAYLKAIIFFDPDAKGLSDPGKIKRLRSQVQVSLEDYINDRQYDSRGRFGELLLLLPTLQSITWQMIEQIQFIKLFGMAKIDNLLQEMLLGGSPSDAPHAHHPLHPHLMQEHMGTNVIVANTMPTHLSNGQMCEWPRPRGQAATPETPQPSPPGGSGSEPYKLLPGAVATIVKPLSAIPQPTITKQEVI
Method in brief: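 A human HNF4α isoform was expressed in COS-7 cells by transient CaPO4 transfection, and nuclear extracts were prepared. These were applied to a custom Agilent SurePrint G3 4x180k array carrying ~44,000 test sequences in quadruplicate as double-stranded ~60-nt oligonucleotides, and an Agilent G2565CA scanner imaged bound HNF4α at 2-µm resolution. The background-corrected, normalized gProcessedSignal from Agilent software was used as the binding signal.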

Row | Sequence | binding signal [log2 normalized intensity]
1 | AAAGAGATTGGACTTTGGCCTGTGAATCCAGCCTAGGGAGATTAGAGTATCGGTCGA | 9.05
2 | AAAAAGTCCCTGGTCCCATAGGAAAGTGAGGCCTAGGGAGATTAGAGTATCGGTCGA | -0.813
3 | TTAGGAGGATGACAAAGAGCAAGTGACCCTGCCTAGGGAGATTAGAGTATCGGTCGA | 4.46
4 | GTGTCAACATGGACTTTGTTGTTTGCCTCTGCCTAGGGAGATTAGAGTATCGGTCGA | 4.08
5 | CCTTTTTTGAAGGTTAAAGTCCATTTTTGAGCCTAGGGAGATTAGAGTATCGGTCGA | 7.52
6 | AAATGTACTGGATATAGCCAGATGTCCTTTGCCTAGGGAGATTAGAGTATCGGTCGA | 2.37
7 | CCTGCAAGGACAAAGGTCATGTTTTCAAACGCCTAGGGAGATTAGAGTATCGGTCGA | 6.34
8 | CCACTCTTTTTTAGACTTTGACCTCCATATGCCTAGGGAGATTAGAGTATCGGTCGA | 8.93
9 | TCTTAACATCAGAAGTTGGACTTTGTACATGCCTAGGGAGATTAGAGTATCGGTCGA | 9.76
10 | AGGTCAGGGAGTAGGTTTGATTTGTGAAAGGCCTAGGGAGATTAGAGTATCGGTCGA | 1.03
11 | GGGGAAATGACCTTTGTCCAGCTGTGCCGAGCCTAGGGAGATTAGAGTATCGGTCGA | 7.01
12 | TCTTTGCCCTCTTGGTATCAGCTTTGAGACGCCTAGGGAGATTAGAGTATCGGTCGA | 1.91
13 | GACCTCTGGACCTCATCTTCCTCCCCAATAGCCTAGGGAGATTAGAGTATCGGTCGA | 4.6
14 | AGAATGACCAGGAGTTTGGGATCAGACACGGCCTAGGGAGATTAGAGTATCGGTCGA | 0.332
15 | AAAGCTGGCTGGCGGCTAGTGTACAGGTGAGCCTAGGGAGATTAGAGTATCGGTCGA | 0.565
16 | CATGACCTTTGGACTGTGACCCCACCTCTCGCCTAGGGAGATTAGAGTATCGGTCGA | 7.69
17 | CCCTTGGAATGTGACCTTAGACCCCTGAATGCCTAGGGAGATTAGAGTATCGGTCGA | 6.49
18 | TTCAAAGGACAGACTTTGGACCTGGCCCTCGCCTAGGGAGATTAGAGTATCGGTCGA | 6.56
19 | ATTAGAGAACATGTACTTTGTACTGCTTATGCCTAGGGAGATTAGAGTATCGGTCGA | 4.99
20 | GGCTGCAGAGGTTTCGCAAGGACGTGACCTGCCTAGGGAGATTAGAGTATCGGTCGA | 3.33
21 | GTCACTGCTCAAAAACACTCAGTTAATTATGCCTAGGGAGATTAGAGTATCGGTCGA | -0.0424
22 | TGCTGGAGATGAGGCTCAGACCTGACCTTTGCCTAGGGAGATTAGAGTATCGGTCGA | 7.17

Row | Sequence | binding signal [log2 normalized intensity]
23 | TTCTTTTTTTTTTTTTTTTTTTTTTGAGATGCCTAGGGAGATTAGAGTATCGGTCGA | 3.08
24 | TGAATGATCAAAGGTTGGTTTTTGGAGACAGCCTAGGGAGATTAGAGTATCGGTCGA | 3.36
25 | TTTGCTCACTGTAACCTTTGCCCCCCAAGTGCCTAGGGAGATTAGAGTATCGGTCGA | 9.22
26 | TCTTTAGGCCAAACAAAAATATGGACTTTGGCCTAGGGAGATTAGAGTATCGGTCGA | 6.57
27 | TTCCTGCATTAACATCAACATGGACTTTGAGCCTAGGGAGATTAGAGTATCGGTCGA | 9.28
28 | ATAGACTGTCCCTCAGTGTGGGACTTTGGTGCCTAGGGAGATTAGAGTATCGGTCGA | 3.52
29 | GTAATGACATGCAGTATGGGGACTTTGGACGCCTAGGGAGATTAGAGTATCGGTCGA | 7.1
30 | AGATACTGAATCTCCCAGTGCTTTGATCTTGCCTAGGGAGATTAGAGTATCGGTCGA | 1.39
31 | CTCCAGGGCACTGCCCTTTGGAACCTGCCCGCCTAGGGAGATTAGAGTATCGGTCGA | 6.57
32 | CCTAAAATTGACCTTTGATCACTCATGGGCGCCTAGGGAGATTAGAGTATCGGTCGA | 8.68
33 | GACCAGTCTGCCTGACTCCAGAGTCCAAACGCCTAGGGAGATTAGAGTATCGGTCGA | 4.23
34 | GCCTAAGCAGGGCTAGACTTTAACCCCCTTGCCTAGGGAGATTAGAGTATCGGTCGA | 6.24
35 | TTTCATTCCACTGACTTGCAACCTTTGCCCGCCTAGGGAGATTAGAGTATCGGTCGA | 7.51
36 | ATGTCAGGAGCCCCACTGTAGTAAGGGAGTGCCTAGGGAGATTAGAGTATCGGTCGA | -0.892
37 | GAATGCAACCACACCAACATGGACTTTGTCGCCTAGGGAGATTAGAGTATCGGTCGA | 6.59
38 | CCATGACCTTTGTACTAATGATTTGTAAATGCCTAGGGAGATTAGAGTATCGGTCGA | 6.03
39 | CACTCATGGTGTTTGCTTTGTGAAGGCTTAGCCTAGGGAGATTAGAGTATCGGTCGA | 0.417
40 | GGCAGATATGAAAGAGCCATGGACTGCTGAGCCTAGGGAGATTAGAGTATCGGTCGA | -0.289
41 | GCACTGATAAGCGTATTTCAACCTTTGATCGCCTAGGGAGATTAGAGTATCGGTCGA | 8.45
42 | CAAGTTGGTTTACATTCTTAGAAGATAAAGGCCTAGGGAGATTAGAGTATCGGTCGA | 0.323
43 | ATGTCTCCAGAAACCAACCTTTGATCATTCGCCTAGGGAGATTAGAGTATCGGTCGA | 5.75
44 | AGAAGCCACTGCGACCTTTGCCCTCCCTAAGCCTAGGGAGATTAGAGTATCGGTCGA | 8.33

Row | Sequence | binding signal [log2 normalized intensity]
45 | AAATGCTGATAATGATATGGACAATGAAATGCCTAGGGAGATTAGAGTATCGGTCGA | 0.122
46 | GTCTAGCGCAAATGATCAAAGGTTGGTTTTGCCTAGGGAGATTAGAGTATCGGTCGA | 4.43
47 | CCTCAATGCTATCTCCCAGTTCTTTTGACCGCCTAGGGAGATTAGAGTATCGGTCGA | 2.7
48 | TGCCATGATAAGCAGTGTGGACTTTTTCCTGCCTAGGGAGATTAGAGTATCGGTCGA | 3.69
49 | TAGACTTTGGACCTGGCCTGCGGGGTCAGGGCCTAGGGAGATTAGAGTATCGGTCGA | 6.35
50 | CCACACAGCACGTAATAGTTCATGAAATGGGCCTAGGGAGATTAGAGTATCGGTCGA | 0.614
51 | TTTGTGATTACATTGAGTCCACTGAGATCAGCCTAGGGAGATTAGAGTATCGGTCGA | 1.91
52 | TGGACTGTTCAAGACCAAAGGTCATGGCAAGCCTAGGGAGATTAGAGTATCGGTCGA | 5.58
53 | AATGCGCAGAATTTCTTTTAATGTGTGCTTGCCTAGGGAGATTAGAGTATCGGTCGA | 0.136
54 | GTGAGGGAGGAGACTTTGACCTCTGCTAGGGCCTAGGGAGATTAGAGTATCGGTCGA | 6.12
55 | ACAGTTCTGATACATTGGACAACTGTACTTGCCTAGGGAGATTAGAGTATCGGTCGA | 2.21
56 | AAAACCATTGCAAATTGGATGTTGAACCTCGCCTAGGGAGATTAGAGTATCGGTCGA | 4.51
57 | CCTCTGTCTCTCAGGCACAGCTCGACCTTTGCCTAGGGAGATTAGAGTATCGGTCGA | 6.7
58 | GACTGACCTTTGATCATTTGAGGGTGACACGCCTAGGGAGATTAGAGTATCGGTCGA | 6.1
59 | GGGAAGCAGTGAGGGTGGGTTCAAAGGTCAGCCTAGGGAGATTAGAGTATCGGTCGA | 8.86
60 | GTGTGGGACTTTGGTCTGCTGAGTCTCATGGCCTAGGGAGATTAGAGTATCGGTCGA | 2.52
61 | CTGTCGTCCCAGGGCAAAGGTCACCAGCTAGCCTAGGGAGATTAGAGTATCGGTCGA | 7.57
62 | GACACTTCCAGCCAAACCAGGTCATGCATTGCCTAGGGAGATTAGAGTATCGGTCGA | 0.387
63 | AAAATATGGACTTTGGAATTAAGAAAAGCTGCCTAGGGAGATTAGAGTATCGGTCGA | 5.77
64 | CTAGGAAACTGACCTTTGCTCATGACTATTGCCTAGGGAGATTAGAGTATCGGTCGA | 6.61
65 | TGTGTCAAAGGTCACTTAGTCCCTAAGTCTGCCTAGGGAGATTAGAGTATCGGTCGA | 5.26
66 | GAGGAGACCTTTGGATATCATATCATCTTCGCCTAGGGAGATTAGAGTATCGGTCGA | 2.39

Row | Sequence | binding signal [log2 normalized intensity]
67 | TTCTCTCTTGGACTCTTGGACTCCCTGAAGGCCTAGGGAGATTAGAGTATCGGTCGA | 5.73
68 | GGGGAGGGCATGGACTTTGGAATTAAGGAGGCCTAGGGAGATTAGAGTATCGGTCGA | 5.91
69 | ATGCACGTGCTCCAGGAGGGGAGGAGGGTCGCCTAGGGAGATTAGAGTATCGGTCGA | 3.4
70 | GCAGTTTAGAGAAAGGGTCAAAGGTTAAGCGCCTAGGGAGATTAGAGTATCGGTCGA | 9.04
71 | CAAGCTTGATCCAGGATCCTTCTTGACCAGGCCTAGGGAGATTAGAGTATCGGTCGA | 1.18
72 | TTAAGATTTGACCCTTGGCCAGGTGCAGTGGCCTAGGGAGATTAGAGTATCGGTCGA | 5.41
73 | CCTGAGAGGCCAGTTTGACCTTTGCATTCTGCCTAGGGAGATTAGAGTATCGGTCGA | 8.31
74 | GGGCCCAGGGTTCTCTGTGACCTTTGGAAGGCCTAGGGAGATTAGAGTATCGGTCGA | 9.36
75 | ATCCTTCTTGACCAGGCAAGCTTGACCTTTGCCTAGGGAGATTAGAGTATCGGTCGA | 7.77
76 | AGAGTGAGCAGCACTTTTGGAGTTTGACCTGCCTAGGGAGATTAGAGTATCGGTCGA | 8.51
77 | CTGTCACACTTGCCCTTTGCCCTCACTGGTGCCTAGGGAGATTAGAGTATCGGTCGA | 7.78
78 | GAGACAACTGCAACAGGAGGACCTCTGGATGCCTAGGGAGATTAGAGTATCGGTCGA | -0.854
79 | ATGGTGACCATGTGATGTGAAGAGTGTGGAGCCTAGGGAGATTAGAGTATCGGTCGA | 1.31
80 | GGGGCGATGCTTCCAAAGTCCACAGTCCCCGCCTAGGGAGATTAGAGTATCGGTCGA | 3.92
81 | CAGCTGTTATCTCTTTTGTGATAGAATGAAGCCTAGGGAGATTAGAGTATCGGTCGA | 1.89
82 | AGTGTTTCAAAGGAGTGTCTTTCTCCTTGAGCCTAGGGAGATTAGAGTATCGGTCGA | 1.38
83 | ACACTGGGCTAGAGGTCTTAATCTTTTTACGCCTAGGGAGATTAGAGTATCGGTCGA | 1.15
84 | GGACAAAGTTCCCCGGGCAGCTGTGTTTGCGCCTAGGGAGATTAGAGTATCGGTCGA | 0.702
85 | ATCCTGCAGTTCCTGATCTTTGACCTGGAGGCCTAGGGAGATTAGAGTATCGGTCGA | 6.23
